Assay outcomes as filed in PubChem.
Shown are actives, neighbours in structure and some others; about 10% of the full set was active somewhere.
KB-3-1 cytotox: KB-3-1 parental cell cytotoxicity; 1.4% of 400,000 active; Potency, µM (series often up to 46.1 µM), hits mostly cytotoxic; KB-3-1 viability, CellTiter-Glo ATP luminescence, 72 h; note: % is set by controls: 0 for no effect and ±100 for the full control effect; nearly all actives have a fitted effect of over 60% in size
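Cells are dispensed, compounds pinned in, plates held at 37 °C for 72 h, then CellTiter-Glo is added and luminescence read after 10 minutes. Cell line: parental KB-3-1 in phenol-red-free DMEM, 10% FBS.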
RORg inh: blocks mouse ROR gamma transcriptional activity; P51450; Drosophila S2 Gal4-RORgamma UAS-luciferase reporter, 20 h; Potency, µM (highest dose often 53.6 µM), for inactives: top-dose activity change, negative = inhibition, usual class: inhibitors; 5.4% of 310,000 active; note: % is set by controls: 0 for no effect and ±100 for the full control effect; nearly all actives have a fitted effect of over 60% in size
Target sequence (P51450 whole entry, looked up, the tested form may be a part): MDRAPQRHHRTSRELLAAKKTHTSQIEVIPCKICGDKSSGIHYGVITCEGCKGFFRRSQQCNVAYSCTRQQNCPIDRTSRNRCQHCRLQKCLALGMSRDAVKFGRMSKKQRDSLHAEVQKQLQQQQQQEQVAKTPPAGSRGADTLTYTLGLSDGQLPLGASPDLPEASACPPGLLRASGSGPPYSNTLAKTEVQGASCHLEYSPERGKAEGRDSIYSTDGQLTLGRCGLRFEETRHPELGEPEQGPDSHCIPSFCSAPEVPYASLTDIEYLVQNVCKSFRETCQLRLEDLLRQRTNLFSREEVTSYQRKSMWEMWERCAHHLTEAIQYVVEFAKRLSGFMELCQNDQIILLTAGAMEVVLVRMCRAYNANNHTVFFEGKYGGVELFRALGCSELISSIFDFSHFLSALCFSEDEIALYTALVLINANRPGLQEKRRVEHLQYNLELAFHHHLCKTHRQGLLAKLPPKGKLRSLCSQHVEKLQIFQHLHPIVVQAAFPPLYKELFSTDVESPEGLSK
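Compounds are pin-transferred onto Drosophila Schneider cells expressing a copper-inducible Gal4–ROR gamma transactivation domain fusion. After 1 hr, copper sulfate is added to 700 uM final; luciferase is read 20 hr later.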
KB-V1 MDR tox: KB-V1 MDR subline cytotoxicity; KB-V1 MDR cells viability, CellTiter-Glo, 72 h; Potency, µM (top dose mostly 46.1 µM), hits mostly cytotoxic; 3.4% of 400,000 active; AID 1347076; note: % is set by controls: 0 for no effect and ±100 for the full control effect; nearly all actives have a fitted effect of over 60% in size
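KB-V1, DMEM (no phenol red) + 10% FBS; cpd pin-transferred, titration series; 72 h, 37 degrees C; CellTiter-Glo, luminescence. Data normalized, curve-fit.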
SW480 rerep: inducers of DNA re-replication in SW480 colon cancer cells; 1.8% of 340,000 active; SW480 DNA re-replication, Hoechst DNA content imaging, 48 h; Potency, µM (titrated, usually from 46.1 µM), for the others: at the top dose re-replication activation, actives largely listed as activators; note: % of control where 0% means no effect; nearly all actives have a fitted effect of over 55% in size
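DNA re-replication was detected as more nuclei of elevated Hoechst intensity after 48 hr exposure to compound (23 nL pinned per well of 250 cells).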
Gal4-VP16 FLuc: counter-screen for ROR gamma inhibitors: Gal4-VP16 reporter | Potency, µM (highest dose often 53.6 µM), without a hit: at the top dose activity, negative = inhibition, hits mostly inhibitors | Drosophila S2 Gal4-VP16 UAS-luciferase, luminescence, 20 h | 3.5% of 310,000 active;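 note: Gal4-VP16 expression switched on by copper sulfate through the metallothionein promoter; % is set by controls: 0 for no effect and ±100 for the full control effect; nearly all actives have a fitted effect of over 50% in size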
MCF10A rerep: DNA re-replication induction in MCF 10a cells; 2.9% of 350,000 active; MCF 10A DNA re-replication, Hoechst nuclear intensity, 48 h; Potency, µM (titrated, usually from 46.1 µM), for the others: at the highest dose activity, positive = re-replication, hits mostly activators; AID 624296; note: % of control where 0% means no effect; nearly all actives have a fitted effect of over 50% in size
Numbers without * were called inactive; i = inactive; ? = inconclusive; nt = no result given; ! = a repeat was not active; [ ] = another dose, or the depositor's remark. Calls come from the whole dose curve; as a rule, active = well fitted curve in the direction sought with a large enough effect; inconclusive = small, poorly fitted or top-dose-only effect, or another doubt; inactive = no such curve, though single readings can be large; an effect the other way counts as inactive or inconclusive. Potency is the fitted concentration of half-maximal effect.

SMILES	KB-3-1 cytotox	RORg inh	KB-V1 MDR tox	SW480 rerep	Gal4-VP16 FLuc	MCF10A rerep
COc1ccc(OC)c(NC(=O)CSc2ncnc3c2cnn3-c2ccccc2Cl)c1	?	?	?	4%	1.4µM*	?
Oc1ccc(COCc2ccccc2)c2cccnc12	?	0.56µM*	?	3.3µM*	?	?
C/C(=N/NC(=O)c1cccs1)c1c(C)[nH]n(-c2nc3ccccc3s2)c1=O	?	1.4µM*	i	?	2µM*	12%
Cc1ccc(S(=O)(=O)NNC(=S)Nc2cccc(C)c2C)cc1	i	5µM*	?	-11%	?	-2%
N#Cc1ccc(CN2CC3(CCN(C(=O)c4ccco4)CC3)C2)cc1	nt	-1%	nt	nt	-5%	nt
O=C(Nc1ccc(C#Cc2ccccc2)cc1)C1CC1	i	34%	15µM*	18%	-10%	20%
CC(C)(C)C(=O)/C=c1\[nH]c(=O)/c(=C\c2ccccc2F)s1	i	?	i	-41%[1.84 µM]	-22%	0%
COCCCn1c2nc3ccccc3nc2c2c(=O)n(-c3ccccc3OC)cnc21	i	-11%	i	-6%	3%	-1%
O=C(NCc1ccncc1)c1cn(-c2ccccc2)nc1-c1cccnc1	i	0%	i	-1%	?	3%
COC(=O)Sc1nnc(-c2ccc(Br)cc2)o1	nt	18µM*	nt	nt	7%	nt
CC1(C)CC2/C(CO)=C/C=C/[C@](C)(O)CC[C@]21O (some centres not stated)	nt	-13%	nt	nt	4%	nt
Nc1nc2cc(Cl)ccc2cc1C(=O)NCCCc1ccccc1	i	nt	i	nt	nt	nt
COC(=O)c1cc(=O)n(Cc2ccc3c(c2)OCO3)c(=Nc2ccc(F)c(Cl)c2)s1	?	-16%	i	1%	-3%	11%
O=C1N/C(=C/c2ccc(N3CCOCC3)o2)C(=O)N1c1ccccc1	i	5.6µM*	i	8.2µM*	1.6µM*	3.7µM*
Cc1csc(N/N=C/c2ccc([N+](=O)[O-])cc2)n1	i	-52%	i	1%	-24%	1%
CCCN1C(=O)C(O)(CC(=O)c2cccc(OC)c2)c2ccccc21 (configuration not stated)	i	-17%	i	?	14µM*	3%
Cc1c(C(=O)N2CCN(CC(=O)Nc3ccccc3Cl)CC2)oc2ccc(Br)cc12	i	nt	i	-11%	nt	23µM*
CNC(=O)/C(C#N)=c1\s/c(=C/C(=O)OC)c(=O)n1-c1ccccc1	i	?	i	1%	-9%	22%
O=C(NNC(=S)Nc1ccc(F)cc1)c1cccc([N+](=O)[O-])c1	i	-42%	i	-4%	-6%	-2%
Cc1cc(N/N=C/c2c(O)ccc3ccccc23)nc(-c2ccccc2O)n1	?	7.1µM*	?	13µM*	4µM*	3.3µM*
CCCn1c(C)nc2c(NCC3CCCN3CC)nc(C)nc21 (configuration not stated)	nt	-24%	nt	nt	3%	nt
CCCCNc1nc(Oc2ccc(=O)n(-c3ccccc3)n2)nc(N(C)C)n1	i	nt	i	nt	nt	nt
Cc1cc(N2CCCCC2C)nc(-c2ccccc2O)n1 (configuration not stated)	i	1%	i	?	-9%	18%
CCCCN(CC)Cc1ccc(CNC(=S)Nc2ccc(C)cc2Cl)o1	i	16µM*	i	?	-27%	-1%
Cc1nc(C(=O)NCC(=O)c2ccc(Cl)cc2)c(C(F)(F)F)o1	i	?	?	4%	13%	4%
SMILES	KB-3-1 cytotox	RORg inh	KB-V1 MDR tox	SW480 rerep	Gal4-VP16 FLuc	MCF10A rerep
COC(=O)c1sccc1S(=O)(=O)N(CC(=O)NCc1ccccc1)c1ccc(C)cc1	i	nt	i	nt	nt	nt
COCCN1C(=O)c2ccccc2C1c1nnnn1Cc1ccccc1 (configuration not stated)	i	nt	?	nt	nt	nt
Cc1[nH]c2ccc(C(=O)O)cc2c1C	i	18%	i	26µM*	?	23µM*
CCn1nnnc1NC(=O)c1cc(Cl)c(OC)c(Cl)c1	i	?	i	-1%	-6%	3%
N#CC1=C(N)Oc2c(ccc3ccccc23)C1c1ccsc1 (configuration not stated)	6.5µM*	1%	?	?	3%	?
CCN(C(=S)NC(=O)C1CCCC1)C1CCCCC1	i	4.5µM*	i	2%	?	-5%
COc1nc(-c2ccccc2)ccc1-c1noc(C)n1	i	19%	?	-1%	35%	13µM*
NC(=S)N/N=C/c1ccc(-c2ccc([N+](=O)[O-])cc2)o1	i	7.1µM*	i	?	?	8%
COc1ccc(OC)c(Nc2ncnc3c2cnn3-c2cccc(C)c2)c1	?	?	?	7.3µM*	-5%	?
COC(=O)CSc1nc2ccccc2nc1SCC(=O)OC	i	-15%	i	18µM*	-9%	23µM*
CCOC(=O)c1c(Oc2ccc(C(C)=O)cc2)nnc(-c2ccccc2)c1-c1ccccc1	i	nt	i	nt	nt	nt
O=C(NCc1cccc(F)c1)C1CCN(c2nn3cc(-c4ccc(F)cc4)nc3s2)CC1	i	nt	i	nt	nt	nt
CCc1ccc(NC(=O)CSc2nc3nc(C)cc(C)n3n2)cc1	i	36%	13µM*!	12%	1.1µM*	12%
O=C(Cl)CCCCCCCC(=O)Cl	nt	-3%	nt	nt	1%	nt
Cc1ccc(Cl)cc1NC(=O)CCCN1C(=O)CCn2nc(-c3cn(C)c4ccccc34)cc21	i	nt	i	nt	nt	nt
